A short description of test [1]: Nuclear factor erythroid 2-related factor 2/antioxidant responsive element (Nrf2/ARE) small molecule agonists: qHTS cell viability counter screen in human keratinocytes (AID 1919968; active = well fitted curve in the direction sought with a large enough effect in the repeat runs; an effect the other way counts as inactive or inconclusive; also: nearly all actives have a fitted effect of over 55% in size). In short, it runs like this:
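CellTiter-Fluor fluorescence, read 1 h after reagent, gave viability in the same wells as the ARE-luciferase assay. KeratinoSens cells (1,500/well) had 23 h compound exposure at 37 C/5% CO2 following 5 h plating.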
A general note: In qHTS, concentration-response curves come from the screen itself.

Test [2] is described as follows: Nuclear factor erythroid 2-related factor 2/antioxidant responsive element (Nrf2/ARE) small molecule agonists: luciferase reporter gene qHTS assay in human keratinocytes (AID 1919969). Also: nearly all actives have a fitted effect of over 35% in size. Also: potency is read from the fitted curve at half-maximal effect. On the technique in general: In a reporter assay the amount or activity of a reporter protein is the signal.
Test [3] deals with Gonadotropin-releasing hormone receptor (Homo sapiens) (UniProt P30968). Kind of test: Human gonadotropin-releasing hormone receptor (GnRHR) small molecule agonists, calcium flux assay in GnRHR-HEK293 cells (AID 1920063). Also: nearly all actives have a fitted effect of over 35% in size. In short, it runs like this:
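Agonist mode: compounds at 15 concentrations, in triplicate, went onto calcium dye-loaded GnRHR-HEK293 cells. Intracellular calcium was then followed as 480/540 nm fluorescence at 1 s intervals over 3 min.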
For orientation: Calcium flux is commonly read through the fluorescence of an indicator in the cells.

The target of test [4] is KiSS-1 receptor (Homo sapiens) (UniProt Q969F8). Kind of test: Human kisspeptin (KISS1R) small molecule agonists, calcium flux assay in KISS1R-HEK293 cells (AID 1920064; active = well fitted curve in the direction sought with a large enough effect in the repeat runs; an effect the other way counts as inactive or inconclusive). In short, it runs like this: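 Agonist mode: intracellular calcium rise tracked at 1 s intervals over 3 min (480/540 nm) immediately after compound addition to dye-loaded KISS1R-HEK293 stable cells. Each compound tested at 15 concentrations in triplicate.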

The nature of test [5]: G protein-coupled receptor (GPCR) small molecule agonists, calcium flux assay: HEK293 wild type cell line counter screen (AID 1920065). The method in brief: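 Calcium flux counter screen: compound added in agonist mode at 15 concentrations in triplicate to dye-loaded parental HEK293 cells. Fluorescence (480/540) read kinetically for 3 min; ATP served as positive control.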

Test [6] is described as follows: p53 small molecule agonists, cell-based qHTS assay with rat liver microsomes (AID 1963578). In short, it runs like this:
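Quantitative HTS of the Tox21 10K library: p53RE-bla cells, rat liver microsomes plus NADPH at 0.5 mg/mL final each, 16 h at 37 C, beta-lactamase fluorescence detection.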

Test [7] can be described thus: p53 small molecule agonists, cell-based qHTS assay with human liver microsomes: qHTS cell viability counter screen (AID 1963579). Also: nearly all actives have a fitted effect of over 45% in size. The method in brief:
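Viability of p53RE-bla cells is measured as CellTiter-Glo luminescence following a 16 h, 37 C incubation with compound, liver microsomes from human donors and NADPH.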

Test [8] in a line: p53 small molecule agonists, cell-based qHTS assay with rat liver microsomes: qHTS cell viability counter screen (AID 1963580). Also: nearly all actives have a fitted effect of over 45% in size. The method in brief:
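Cytotoxicity counter screen: intracellular ATP measured by CellTiter-Glo luminescence in the same wells as the beta-lactamase reporter read, on HCT-116 p53RE-bla cells exposed 16 h at 37 C to compounds with rat liver microsomes and NADPH, each 0.5 mg/mL final.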

Test [9] can be described thus: p53 small molecule agonists, cell-based qHTS assay: qHTS cell viability counter screen (AID 1963581). Also: nearly all actives have a fitted effect of over 45% in size. The method in brief:
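Counter screen read by CellTiter-Glo luminescence (ATP content, 30 min at room temperature), run in the same wells as the beta-lactamase reporter read. HCT-116 p53RE-bla cells saw compounds for 16 h at 37 C.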

A short description of test [10]: p53 small molecule agonists, cell-based qHTS assay (AID 1963582; active = well fitted activation curve with a large enough effect in the signal ratio in the repeat runs, not every such curve was filed as active; the % refers to the signal ratio). In short, it runs like this: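 Read-out is beta-lactamase FRET fluorescence after 2 h at room temperature with LiveBLAzer B/G substrate. p53 response element-bla cells were treated 16 h at 37 C with compounds in DMSO, added 5 h after seeding.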
Test [11] has as its target 5-hydroxytryptamine receptor 2A (Homo sapiens) (UniProt P28223). Briefly: 5-hydroxytryptamine receptor 2A (HTR2A) small molecule agonists, cell-based qHTS assay (AID 1963587). Also: nearly all actives have a fitted effect of over 30% in size. In short, it runs like this:
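CHO cells stably expressing human HTR2A, plated 18 h, loaded with calcium dye 1 h at 37 C. Agonist mode: compounds added and intracellular calcium fluorescence recorded kinetically for 2 min at 1 sec intervals.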

The target in test [12] is Muscarinic acetylcholine receptor M1 (Homo sapiens) (UniProt P11229). Briefly: Cholinergic receptor muscarinic 1 (CHRM1) small molecule antagonists, cell-based qHTS assay (AID 1963588). Also: nearly all actives have a fitted effect of over 40% in size. Also: potency is read from the fitted curve at half-maximal effect. In short, it runs like this:
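Compounds were tested at 15 concentrations in three independent runs. Dye-loaded CHRM1-CHO cells were exposed 5 min at room temperature before stimulation by acetylcholine added at 50nM. Intracellular calcium was read kinetically on FDSS for 3 min.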

The target is the same in test [13]. Briefly: Cholinergic receptor muscarinic 1 (CHRM1) small molecule agonists, cell-based qHTS assay (AID 1963589). Also: nearly all actives have a fitted effect of over 35% in size. The method in brief: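 Agonist-mode calcium-flux screen: compounds at 15 concentrations, three independent runs, were pin-transferred onto dye-loaded human CHRM1-CHO cells. Fluorescence was then recorded kinetically every second over minutes.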
Test [14] is described as follows: cAMP Responsive Elements (CRE) small molecule agonists, cell-based qHTS assay (AID 1963590). The method in brief: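 Agonist mode: compound added to CRE-bla HEK 293T cells (2,000/well, 18 h after plating) for 3 h at 37 C/5% CO2. Reporter activity detected via FRET beta-lactamase substrate, 2 h room-temperature loading.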
Test [15] is described as follows: cAMP Responsive Elements (CRE) small molecule antagonists, cell-based qHTS assay (AID 1963591; active = well fitted inhibition curve with a large enough effect in the signal ratio in the repeat runs, not every such curve was filed as active; the % refers to the signal ratio). In short, it runs like this: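 Antagonist mode: compounds are added alongside the adenylyl cyclase activator NKH477 (0.25 uM final) to CRE-bla HEK293T cells for 3 h. LiveBLAzer FRET substrate, 2 h at room temperature, reports bla expression.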
In test [16] the target is Beta-2 adrenergic receptor (Homo sapiens) (UniProt P07550). Briefly: Adrenergic beta2 receptor (ADRB2) small molecule antagonists, cell-based qHTS assay (AID 1963592). Also: series mostly up to about 92 µM; nearly all actives have a fitted effect of over 50% in size. In short, it runs like this: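 Assay format: CHO-ADRB2 cells, 18-20hr seeding at 37C/5% CO2, then compound plus 1nM isoproterenol agonist mix for 0.5hr RT. Homogeneous time-resolved fluorescence cAMP detection after 1hr, expressed as 665/615 nm ratio.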

For test [17], the target named is D(2) dopamine receptor (Homo sapiens) (UniProt P14416). Briefly: Dopamine D2 receptor (DRD2) small molecule agonists, cell-based qHTS assay (AID 1963594). Also: nearly all actives have a fitted effect of over 35% in size. The method in brief: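 HEK293 cells stably expressing human DRD2, pre-treated with PDE inhibitor Ro20-1724 (0.1 mM final) and compound 10 min at room temperature, then stimulated with NKH477 (200nM […]) for 30 min. cAMP read by HTRF (665/620 nm).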

Test [18] deals with Beta-2 adrenergic receptor (Homo sapiens) (UniProt P07550). Briefly: Adrenergic beta2 receptor (ADRB2) small molecule agonists, cell-based qHTS assay (AID 1963593).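 Also: CHO cells stably overexpressing human ADRB2.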 In short, it runs like this: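 CHO cells stably over-expressing ADRB2 were plated overnight at 37C, then dosed with compounds plus a stimulation mix containing 100uM IBMX and 25uM Ro-20-1724 for 0.5hr at room temperature. cAMP was measured by HTRF competition, 1hr.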

Test [19] addresses D(2) dopamine receptor (Homo sapiens) (UniProt P14416). Briefly: Dopamine D2 receptor (DRD2) small molecule antagonists, cell-based qHTS assay (AID 1963595; active = well fitted inhibition curve with a large enough effect in the signal ratio in the repeat runs, with a control signal flat; the % refers to the signal ratio). The method in brief: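 In this cell-based antagonist screen, compounds act for 10 min at room temperature before a 30 min challenge with 12 nM quinpirole and 200 nM NKH477. cAMP is quantified by HTRF competition in DRD2-HEK293 cells containing 0.1 mM Ro20-1724.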

For test [20], the target named is 5-hydroxytryptamine receptor 2A (Homo sapiens) (UniProt P28223). Briefly: 5-hydroxytryptamine receptor 2A (HTR2A) small molecule antagonists, cell-based qHTS assay (AID 1963586). Also: nearly all actives have a fitted effect of over 45% in size. In short, it runs like this: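 CHO cells stably expressing human HTR2A were plated for 18 h at 37 C, then loaded with calcium dye for 1 h. Compounds were preincubated 5 min at room temperature before DOI (4 nM solution) was added. Kinetic fluorescence was read for 3 min.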

SMILES strings stand for the structures. Values without a mark were called inactive. Results filed as inconclusive are left out. Calls of active or inactive are those of the source. Unless noted, calls follow the shape of the full dose curve.
% is scaled to controls: 0 for no effect and ±100 for the full control effect.

D(2) dopamine receptor (Homo sapiens), sequence (P14416 whole entry, looked up): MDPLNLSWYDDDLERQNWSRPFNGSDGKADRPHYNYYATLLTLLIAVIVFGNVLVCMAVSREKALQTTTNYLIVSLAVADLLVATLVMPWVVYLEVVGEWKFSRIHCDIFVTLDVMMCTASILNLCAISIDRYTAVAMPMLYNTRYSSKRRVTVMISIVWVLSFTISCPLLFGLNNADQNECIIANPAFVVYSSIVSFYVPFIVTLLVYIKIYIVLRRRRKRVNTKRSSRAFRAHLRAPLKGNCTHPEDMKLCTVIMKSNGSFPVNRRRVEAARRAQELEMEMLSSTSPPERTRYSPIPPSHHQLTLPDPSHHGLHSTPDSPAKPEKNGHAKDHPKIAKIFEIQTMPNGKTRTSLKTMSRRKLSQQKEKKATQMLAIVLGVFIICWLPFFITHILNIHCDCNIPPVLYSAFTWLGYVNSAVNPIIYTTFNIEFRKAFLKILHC
KiSS-1 receptor (Homo sapiens), sequence (Q969F8 whole entry, looked up): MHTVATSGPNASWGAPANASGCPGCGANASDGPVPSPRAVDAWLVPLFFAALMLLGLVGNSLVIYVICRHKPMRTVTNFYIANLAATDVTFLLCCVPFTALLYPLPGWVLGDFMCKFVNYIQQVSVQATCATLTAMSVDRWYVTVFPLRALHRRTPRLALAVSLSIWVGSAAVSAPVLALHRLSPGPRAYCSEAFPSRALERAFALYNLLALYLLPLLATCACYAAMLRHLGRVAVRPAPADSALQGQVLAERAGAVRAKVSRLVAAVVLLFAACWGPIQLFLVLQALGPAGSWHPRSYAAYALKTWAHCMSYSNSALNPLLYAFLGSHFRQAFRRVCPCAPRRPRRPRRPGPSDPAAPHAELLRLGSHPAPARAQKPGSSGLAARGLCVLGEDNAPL
Beta-2 adrenergic receptor (Homo sapiens), sequence (P07550 whole entry, looked up): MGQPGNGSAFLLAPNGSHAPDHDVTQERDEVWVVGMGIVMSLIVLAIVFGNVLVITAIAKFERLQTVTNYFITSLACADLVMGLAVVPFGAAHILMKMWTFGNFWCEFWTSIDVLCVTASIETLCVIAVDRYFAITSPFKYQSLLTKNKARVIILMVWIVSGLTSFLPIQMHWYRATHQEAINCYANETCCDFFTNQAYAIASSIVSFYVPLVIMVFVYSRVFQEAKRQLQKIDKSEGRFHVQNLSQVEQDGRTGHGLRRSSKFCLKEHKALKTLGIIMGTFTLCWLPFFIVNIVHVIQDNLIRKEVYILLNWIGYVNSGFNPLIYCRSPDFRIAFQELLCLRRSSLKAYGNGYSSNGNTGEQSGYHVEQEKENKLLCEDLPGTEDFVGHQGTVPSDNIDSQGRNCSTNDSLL
5-hydroxytryptamine receptor 2A (Homo sapiens), sequence (P28223 whole entry, looked up): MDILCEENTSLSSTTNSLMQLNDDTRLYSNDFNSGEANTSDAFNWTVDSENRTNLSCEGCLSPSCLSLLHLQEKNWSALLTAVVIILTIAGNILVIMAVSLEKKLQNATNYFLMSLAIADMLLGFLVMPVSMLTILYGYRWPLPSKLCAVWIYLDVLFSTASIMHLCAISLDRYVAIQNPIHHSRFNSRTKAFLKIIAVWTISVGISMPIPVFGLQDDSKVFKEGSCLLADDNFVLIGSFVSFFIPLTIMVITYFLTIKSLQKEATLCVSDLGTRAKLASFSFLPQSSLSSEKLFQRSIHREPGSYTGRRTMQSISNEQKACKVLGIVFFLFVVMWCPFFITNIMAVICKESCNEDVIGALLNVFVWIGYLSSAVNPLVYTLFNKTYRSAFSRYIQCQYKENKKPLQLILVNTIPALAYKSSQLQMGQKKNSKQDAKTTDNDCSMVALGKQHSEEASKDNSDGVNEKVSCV
Gonadotropin-releasing hormone receptor (Homo sapiens), sequence (P30968 whole entry, looked up): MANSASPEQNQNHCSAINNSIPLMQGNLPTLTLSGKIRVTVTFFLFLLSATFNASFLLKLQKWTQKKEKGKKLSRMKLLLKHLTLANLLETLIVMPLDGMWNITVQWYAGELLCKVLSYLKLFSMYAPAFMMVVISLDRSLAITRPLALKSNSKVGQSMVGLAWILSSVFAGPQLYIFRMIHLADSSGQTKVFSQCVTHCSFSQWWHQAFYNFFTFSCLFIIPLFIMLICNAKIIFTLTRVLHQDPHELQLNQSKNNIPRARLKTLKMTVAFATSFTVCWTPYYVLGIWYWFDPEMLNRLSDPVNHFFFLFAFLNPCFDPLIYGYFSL
Muscarinic acetylcholine receptor M1 (Homo sapiens), sequence (P11229 whole entry, looked up): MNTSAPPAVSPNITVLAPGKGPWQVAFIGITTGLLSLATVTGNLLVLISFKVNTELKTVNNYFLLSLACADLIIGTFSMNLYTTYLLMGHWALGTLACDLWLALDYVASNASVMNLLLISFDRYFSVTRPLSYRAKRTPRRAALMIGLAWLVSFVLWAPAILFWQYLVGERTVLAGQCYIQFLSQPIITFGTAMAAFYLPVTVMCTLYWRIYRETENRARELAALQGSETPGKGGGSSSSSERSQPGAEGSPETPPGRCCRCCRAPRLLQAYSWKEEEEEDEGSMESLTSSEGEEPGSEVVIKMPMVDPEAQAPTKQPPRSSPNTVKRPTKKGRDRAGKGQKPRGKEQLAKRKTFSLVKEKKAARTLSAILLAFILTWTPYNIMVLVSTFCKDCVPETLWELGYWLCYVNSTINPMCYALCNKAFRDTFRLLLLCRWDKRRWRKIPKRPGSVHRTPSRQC

Turning to `CCCCCCCCCI`, the Potency entry in test [1], in test [2], in test [3], in [6], in test [7] and in [8] was “inactive” throughout. The Potency result in test [9], in test [10], in [11], in test [13], in test [14] and in test [15] was “inactive” each time. Besides, the Potency entry in [16] and in test [17] was “inactive” throughout. Also, the outcome in test [4] and in test [5] was inactive. For the same molecule, in test [12], the Potency is 8.55 µM (active).
`O=NN(CCCl)C(=O)NC1CCCCC1`: the Potency entry in test [1], in test [2], in [3], in test [6], in test [7] and in [8] was “inactive” throughout. Besides, the Potency entry in test [9], in [10], in test [14], in [15], in test [16] and in test [18] was “inactive” throughout. The Potency entry in test [19] was “inactive”. In addition, the result in [4] and in [5] was inactive.
In the case of `C=CC(C)(CCC=C(C)C)OC(=O)c1ccccc1` (stereo not drawn), the Potency entry in test [1], in test [3], in test [6], in [7], in test [8] and in test [9] was “inactive” throughout. Besides, the Potency result in test [10], in [20], in test [11], in [12], in test [13] and in [14] was “inactive” each time. Further, the Potency entry in [15], in test [16], in test [17] and in test [19] was “inactive” in each case. For the same molecule, the Potency in [2] was 24.3 µM (active). In addition, the outcome in test [4] and in test [5] was inactive.
Turning to `NC(=O)N1c2ccccc2CC(=O)c2ccccc21`, the Potency result in [1], in test [2], in test [3], in test [6], in test [7] and in [8] was “inactive” throughout. Besides, the Potency entry in test [9], in test [10], in test [14], in [15], in test [16] and in test [19] was “inactive” each time. Also, the outcome in test [4] and in [5] was inactive.
Consider `CC(=O)Nc1ccc(S(N)(=O)=O)cc1`, for which the Potency result in test [1], in [2], in [3], in test [6], in [7] and in test [8] was “inactive” throughout. Further, the Potency result in test [9], in [10], in test [20], in test [11], in test [12] and in test [13] was “inactive” throughout. Also, the Potency result in test [14], in [16] and in test [19] was “inactive” each time. For the same molecule, the outcome in [4] and in [5] was inactive.
For `O=C(O)CCSCCC(=O)O`, the Potency entry in test [1], in [2], in test [3], in [6], in [7] and in test [8] was “inactive” in each case. Moreover, the Potency entry in test [9], in test [10], in test [20], in test [11], in test [13] and in test [14] was “inactive” throughout. Further, the Potency result in test [15], in [18], in test [17] and in test [19] was “inactive” throughout. Further, the outcome in test [4] and in test [5] was inactive.
Regarding `CCOC(=O)C1=NOC(c2ccccc2)(c2ccccc2)C1`, the Potency entry in test [1], in test [2], in test [3], in test [6], in test [7] and in [8] was “inactive” throughout. Further, the Potency result in test [9], in test [10], in test [13], in test [14], in [16] and in test [18] was “inactive” in each case. Further, the Potency entry in test [17] and in test [19] was “inactive” in each case. For the same molecule, the outcome in test [4] and in test [5] was inactive.
In the case of `CCCCCCCCCCCCCCCCCO`, the activity change, negative = cytotoxicity in test [1] is 0.787% [at 19 µM]; in [7], -0.024% [at 13.5 µM]; in test [8], -2.14% [at 13.5 µM]; in test [9] it was 17.8% [at 13.5 µM]. Further, in test [2], the activity, positive = activation is -1.74% [at 19 µM]. Moreover, the activity change in test [3] is 4.53% [at 11.8 µM, active compounds read high]. The activation in [4] was 3.41% [at 15.8 µM]; in test [5] it was -0.253% [at 11.8 µM]; in test [6] it was 1.18% [at 13.6 µM]; in [10] it was -2.02% [at 13.5 µM]; in [13], -0.0126% [at 15.8 µM]; in [17], 0.198% [at 19 µM]. Further, the activity, negative = inhibition is -18.1% [at 12.7 µM] in test [20] and -16.4% [at 12.6 µM] in test [12]. Moreover, the activity change, negative = inhibition in [15] was 0.936% [at 18.9 µM]; in [16], -1.56% [at 19 µM]; in test [19], 6.26% [at 18.9 µM].

The values are drawn from PubChem BioAssay (Tox21).
